{"source": "PubChem BioAssay AID463173", "about": "(ICCB-Longwood Screening Facility, Harvard Medical School, 2010)", "note": "In all, about 52,000 compounds went through this assay and about 4,300 (8.3%) were called active. Only a selection was taken, and actives are over-represented in it overall. A number with no mark means an inactive call. Rule as the data show it: active = survival mostly below about 52% (no sharp cut-off); inactive = mostly above about 56%.", "data": [{"tested_on": "DeltatarO mutant", "test": "S. aureus survival, RN4220 and DeltatarO strains – OD600, teichoic acid synthesis inhibitors, primary screen (AID 463173)", "details": "S. aureus RN4220 wild type/DeltatarO growth, OD600, 18 h, active compounds read low, screened at 18.75 µg/mL (by protocol)", "values": [{"compound": "NNc1nc(N2CCOCC2)nc(N2CCOCC2)n1", "survival": "76%"}, {"compound": "Cc1ccc2nc(NC(=O)CSc3nccn3-c3ccc(Cl)cc3)sc2c1", "survival": "71%"}, {"compound": "COc1ccc(NC(=O)c2cc3c([nH]c2=O)CC(c2ccccc2)CC3=O)cc1", "note": "(stereo unspecified)", "survival": "91%"}, {"compound": "c1ccc(Cc2nnc(SCc3nc(-c4cccs4)no3)n2-c2ccccc2)cc1", "survival": "56%"}, {"compound": "CC(=O)Nc1ccc(NS(=O)(=O)c2c(C(=O)N3CCCCCC3)c(C)n(C)c2C)cc1", "survival": "66%"}, {"compound": "CCc1ccc(NC(=O)Cn2ccn(-c3ccc(C)c(C)c3)c(=O)c2=O)cc1", "survival": "104%"}, {"compound": "Cc1ccc(NC(=O)c2c(C)oc3ncnc(N4CCCCC4)c23)c(C)c1", "survival": "108%"}, {"compound": "O=C(Cn1c2ncccc2c(=O)n1-c1ccccc1)NCc1ccccc1Cl", "survival": "68%"}, {"compound": "C=CCNc1nc(-c2ccccc2)cs1", "survival": "97%"}, {"compound": "Cc1ccc(CNC(=O)c2ccc3c(c2)c(C)c(C)n3Cc2ccc(Cl)cc2)o1", "survival": "75%"}, {"compound": "Cc1ccc(NC(=O)c2c(C)nc3sc(C(=O)Nc4ccc(F)cc4)c(N)c3c2-c2ccc(C)o2)c(C)c1", "survival": "60%"}, {"compound": "COc1ccc(-c2nn(C)c3sc(C(=O)N4CCN(c5cc(Cl)ccc5C)CC4)cc23)cc1OC", "survival": "103%"}, {"compound": "O=C1CS/C(=N/c2nc(-c3ccccc3)cs2)N1", "survival": "83%"}, {"compound": "CCCn1c(N2CCN(Cc3ccc(Cl)cc3)CC2)nc2ccccc21", "survival": "91%"}, {"compound": "CCCN(CCC)CCCNC(=O)c1cn(CC)c2ccc(S(=O)(=O)N(C)C3CCCCC3)cc2c1=O", "survival": "94%"}, {"compound": "CC1CCN(S(=O)(=O)c2ccc3c(ccc(=O)n3CC(=O)NCc3ccccc3)c2)CC1", "survival": "49%"}, {"compound": "CC(C)(C)c1ccc(-c2ncccc2O)cc1", "survival": "53%"}, {"compound": "COc1ccccc1C(=O)Nc1ccc(-c2nc3ccccc3s2)c(C)c1", "survival": "83%"}, {"compound": "O=C(COCc1cc(-c2ccco2)on1)Nc1cccc(O)c1", "survival": "78%"}, {"compound": "Cc1nc2ccccc2n1CC(O)COc1ccc(C(=O)O)cc1", "note": "(stereo unspecified)", "survival": "46% (active)"}, {"compound": "CC(=O)c1ccc(NC(=O)C2CCC(CNS(=O)(=O)c3ccc(Br)s3)CC2)cc1", "note": "(stereo unspecified)", "survival": "69%"}, {"compound": "COC(=O)c1ccccc1NC(=O)c1nc(SCc2ccccc2C)ncc1Cl", "survival": "79%"}, {"compound": "CCc1ccc(S(=O)(=O)c2cn(CC)c3cc(N4CCCCC4)c(F)cc3c2=O)cc1", "survival": "83%"}, {"compound": "O=C(NCc1ccccc1Cl)c1ccc(CSCc2ccccc2Cl)o1", "survival": "93%"}, {"compound": "CCOc1ccc(-c2c(C)nn3c(C)c(C(=O)Nc4cccc(Cl)c4C)cnc23)cc1OCC", "survival": "76%"}, {"compound": "N#Cc1c(N2C(=O)C3C4C=CC(C4)C3C2=O)sc2c1CCCC2", "note": "(stereo unspecified)", "survival": "71%"}, {"compound": "COc1ccc(N2C(=O)CS(=O)(=O)C23C(=O)N(Cc2c(F)cccc2Cl)c2ccccc23)cc1", "note": "(stereo unspecified)", "survival": "86%"}, {"compound": "COc1ccc(S(=O)(=O)N(Cc2nc(-c3ccc(C)cc3)no2)C2CCCCC2)cc1", "survival": "63%"}, {"compound": "O=C(c1ccccc1)n1nc(-c2ccccc2)nc1NCc1ccc(F)cc1", "survival": "12% (active)"}, {"compound": "Fc1ccc(-n2ncc3c(N4CCC(Cc5ccccc5)CC4)ncnc32)cc1", "survival": "90%"}, {"compound": "Cc1ccc(Cn2c(CNC(=O)Cc3cccc([N+](=O)[O-])c3)nc3cccnc32)cc1", "survival": "70%"}, {"compound": "CC(C)(C)OC(=O)N1CCC(c2c(C(=O)NCc3ccccc3)cnn2-c2cccc(F)c2)CC1", "survival": "108%"}, {"compound": "CCCSc1nc(=O)c2c(n1C)NC(=O)CC2c1cccc(F)c1F", "note": "(stereo unspecified)", "survival": "54% (active)"}, {"compound": "COc1cc(C2CC(=O)c3cnc(N4CCN(CCO)CC4)nc3C2)cc(OC)c1OC", "note": "(stereo unspecified)", "survival": "92%"}, {"compound": "CCC(C(=O)Nc1cc(-c2nc3cccnc3s2)ccc1C)c1ccccc1", "note": "(stereo unspecified)", "survival": "37% (active)"}, {"compound": "CCN1CCN(C(=O)c2cnn(-c3ccc(F)cc3F)c2C2CCN(C(=O)OC(C)(C)C)CC2)CC1", "survival": "86%"}, {"compound": "COc1ccc(N2CC(NC(=O)c3ccc(S(=O)(=O)N4CCCC4)cc3)CC2=O)cc1", "note": "(stereo unspecified)", "survival": "112%"}, {"compound": "NC(CC(=O)OC1CCCCC1)C(=O)OC1CCCCC1", "note": "(stereo unspecified)", "survival": "89%"}, {"compound": "CCOC(=O)c1c(C)[nH]c(C)c1S(=O)(=O)N(C)CC(=O)Nc1cc(Cl)ccc1C", "survival": "94%"}, {"compound": "Cc1nnc2c3ccccc3nc(Nc3ccc(F)cc3Cl)n12", "survival": "83%"}, {"compound": "Cc1ccc(NC(=O)Cn2c(=O)n(CCCCC(=O)NCc3ccccc3Cl)c(=O)c3ccccc32)cc1", "survival": "83%"}, {"compound": "Cc1ccc(-c2nc3c(c(SCC(=O)Nc4ccccc4Cl)n2)Cc2c(CO)cnc(C)c2O3)cc1", "survival": "46% (active)"}, {"compound": "COc1cc(O)ccc1-c1nc2cc(C)ccn2c1Nc1ccccc1C", "survival": "69%"}, {"compound": "CCN(c1ccccc1)S(=O)(=O)c1nnc(NC(=O)C2CCCCC2)s1", "survival": "48% (active)"}, {"compound": "CC(C)c1ccc2oc(-c3ccc(Cl)c(NC(=O)c4cccs4)c3)nc2c1", "survival": "5% (active)"}, {"compound": "CCc1ccc(NC(=O)c2cccc(N3CCCS3(=O)=O)c2)cc1", "survival": "81%"}, {"compound": "CCc1ccc(NC(=O)C(CC)n2nnc(C(=O)OC)c2C(=O)OC)cc1", "note": "(stereo unspecified)", "survival": "-3% (active)"}, {"compound": "O=C(Cn1ncc2ccsc2c1=O)N1CCN(c2ccc(Cl)cc2)CC1", "survival": "78%"}, {"compound": "COCCN1C(=O)c2oc3cc(C)cc(C)c3c(=O)c2C1c1cccc(O)c1", "note": "(stereo unspecified)", "survival": "71%"}, {"compound": "COc1ccccc1NC(=O)C(C#N)Cc1cc2cc(C)cc(C)c2[nH]c1=O", "note": "(stereo unspecified)", "survival": "98%"}, {"compound": "Cn1c(=O)c2c(nc(SCC(=O)Nc3ccc(OC(F)(F)F)cc3)n2Cc2cccc(C(F)(F)F)c2)n(C)c1=O", "survival": "86%"}, {"compound": "Cc1nc(SCC(=O)N2c3ccccc3CCc3ccccc32)n[nH]1", "survival": "102%"}, {"compound": "CCOC(=O)CSc1nc2cc(OC)c(OC)cc2c2nc(-c3ccccc3)nn12", "survival": "59%"}, {"compound": "Cc1cccc(N2CCN(C(=O)c3cn(C4CCCCC4)c(=O)c4c3c3ccccc3n4C)CC2)c1C", "survival": "115%"}, {"compound": "O=C(Nc1ccc(N2CCN(C(=O)c3ccco3)CC2)cc1)c1ccccc1", "survival": "93%"}, {"compound": "CC(C)n1c(N2CCN(Cc3ccc(Cl)cc3)CC2)nc2ccccc21", "survival": "83%"}, {"compound": "c1ccc(Cn2nnnc2C(c2cccs2)N(Cc2cccnc2)Cc2ccco2)cc1", "note": "(stereo unspecified)", "survival": "64%"}, {"compound": "O=C(O)C1CCN(C(=O)c2cccs2)CC1", "survival": "88%"}, {"compound": "CCc1nn(CC(=O)N2CCCCC2)c(=O)c2cc3sccc3n12", "survival": "65%"}, {"compound": "O=C(Nc1ccc(S(=O)(=O)N2CCCCC2)cc1)C1CCCCC1", "survival": "97%"}, {"compound": "COc1ccc(/C=C/c2noc(-c3ccccc3O)n2)cc1OC", "survival": "130%"}, {"compound": "O=C(Nc1ccc(F)cc1)c1ccc(CN2CC(=O)N3CCCCC3C2=O)cc1", "note": "(stereo unspecified)", "survival": "-4% (active)"}, {"compound": "CCOC(=O)c1cc(NC(=O)c2ccc(Cl)cc2)c(=O)n2c1oc1ccccc12", "survival": "34% (active)"}, {"compound": "COC(=O)CC1Oc2ccccc2-n2cc(-c3ccc(Cl)cc3)nc21", "note": "(stereo unspecified)", "survival": "69%"}, {"compound": "CCOC(=O)c1c(S(=O)(=O)N2CCC(C(=O)Nc3ccc(OCC)cc3)CC2)c(C)n(C)c1C", "survival": "99%"}, {"compound": "CC(=O)N1CCCc2cc(S(=O)(=O)N3CCCC(C(=O)Nc4cc(Cl)ccc4C)C3)ccc21", "note": "(stereo unspecified)", "survival": "124%"}, {"compound": "Cc1nc(N2CCOCC2)c2c(C(=O)N3CCN(c4ccccc4)CC3)c(C)oc2n1", "survival": "37% (active)"}, {"compound": "CCOc1ccc(CNCc2c(C(=O)O)c(C)n(Cc3c(F)cccc3Cl)c2C)cc1OC", "survival": "56%"}, {"compound": "COc1cc(C2c3c(-c4cc(C)ccc4O)n[nH]c3C(=O)N2CCCO)ccc1OCCC(C)C", "note": "(stereo unspecified)", "survival": "58%"}, {"compound": "CCOC(=O)c1c(C)[nH]c(C)c1S(=O)(=O)N1CCC(C(=O)NCc2ccccc2)CC1", "survival": "81%"}, {"compound": "Cc1cc(C)c2c(=O)cc(C(=O)NCc3ccc(S(N)(=O)=O)cc3)oc2c1", "survival": "117%"}, {"compound": "CCCNC(=O)c1cc2n(n1)CCCN(Cc1ccc(C)cc1)C2=O", "survival": "131%"}, {"compound": "CC1CCN(C(=O)CSc2c3c(nc4cc(Cl)ccc24)CCCC3)CC1", "survival": "5% (active)"}, {"compound": "Cc1cccc(-c2nc(CSCC(=O)N3CCN(c4ccccc4)CC3)c(C)o2)c1", "survival": "17% (active)"}, {"compound": "CCCCN(C)c1nnc(NC(=O)Nc2cccc(C(C)=O)c2)s1", "survival": "93%"}, {"compound": "Cc1ccc2c(CC(=O)Nc3cccc(Cl)c3C)coc2c1", "survival": "100%"}, {"compound": "CCOC(=O)CCn1nc(C)c2c(C)n(-c3ccccc3)nc2c1=O", "survival": "87%"}, {"compound": "COc1ccc(-n2nc(C(=O)Nc3ccc(C)cn3)c3c4ccccc4n(C)c3c2=O)cc1Cl", "survival": "98%"}, {"compound": "COc1cc(NC(=O)C2CCN(c3cnc4ccccc4n3)CC2)cc(OC)c1OC", "survival": "-5% (active)"}, {"compound": "N#C/C(=C\\c1ccc(-c2ccc(Cl)c(C(=O)O)c2)o1)c1nc2ccccc2[nH]1", "survival": "55% (active)"}, {"compound": "CCOc1ccc(-c2cc3c(=O)n(CC(=O)NCc4ccccc4)ccn3n2)cc1", "survival": "83%"}, {"compound": "CC(C)=NNS(=O)(=O)c1ccc(N2CCCC2=O)cc1", "survival": "71%"}, {"compound": "CCOC(=O)c1cnc2c(ccc3ccccc32)c1Nc1ccccc1OCC", "survival": "126%"}, {"compound": "Cc1cccc(CCNC(=O)c2sc3nc4n(c(=O)c3c2C)CCCC4)c1", "survival": "85%"}, {"compound": "COc1cc(NC(=O)CN2C(=O)c3ccccc3Sc3ccc(C(=O)N4CCCC4)cc32)cc(OC)c1", "survival": "72%"}, {"compound": "O=C(NCCc1csc(-c2ccc(F)cc2)n1)c1cccs1", "survival": "72%"}, {"compound": "CCOc1ccccc1NC(=O)c1cccc2c1C(=O)N(C1CCCCC1)C2", "survival": "92%"}, {"compound": "COc1ccc(C)cc1NC(=O)NC(C)c1c(-n2cccc2)sc(C)c1C", "note": "(stereo unspecified)", "survival": "44%"}, {"compound": "Cc1cccc(OCC(=O)Nc2ccc(C(=O)OCc3cc(=O)n4nc(C5CC5)sc4n3)cc2)c1", "survival": "-2% (active)"}, {"compound": "COc1ccc(CNC(=O)c2ccc3c(c2)N(Cc2cccc(Cl)c2)C(=O)c2ccccc2S3)c(OC)c1", "survival": "83%"}, {"compound": "COc1ccccc1NC(=O)c1c(NCc2sccc2C)sc2c1CCCCC2", "survival": "85%"}]}]}
